Experimental data taken from PubChem BioAssay AID1159580 (chemical genetic matrix, 2015).
Values joined by “and” are separate entries in the source; they are usually repeats but may differ in a detail not shown here. Identical values can stand only once. Screen size: about 5,500 compounds; about 2,000 (36%) were called active. About 18% were inconclusive and are not listed. Rule as the data show it: active = normalized growth mostly below about 0.91 (no sharp cut-off); inconclusive = no clear call, values can overlap the other calls; inactive = mostly above about 0.92. The list shows a part of the results.

Test: chemical genetic growth profiling, strain panel (AID 1159580);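 also: tested at 20 µM; growth read once vehicle control cultures reached saturation at 30 °C; 1 = growth at the plate median or of vehicle wells; lower values mean less growth of the strain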
Details: S. cerevisiae deletion strains, growth OD
[1] = locus YAL013W, strain DEP1, stronger effect = lower value
[2] = locus YBR229C, strain ROT2, stronger effect = lower value
[3] = locus YCL061C, strain MRC1, stronger effect = lower value
[4] = locus YDL101C, strain DUN1, stronger effect = lower value
[5] = locus YDR150W, strain NUM1, stronger effect = lower value
[6] = locus YEL061C, strain CIN8, stronger effect = lower value
[7] = locus YGR078C, strain PAC10, stronger effect = lower value
[8] = locus YHR030C, strain SLT2, stronger effect = lower value
[9] = locus YHR087W, strain rtc3, stronger effect = lower value
[10] = locus YJR043C, strain POL32, stronger effect = lower value
[11] = locus YJR075W, strain HOC1, stronger effect = lower value
[12] = locus YLR039C, strain RIC1, stronger effect = lower value
[13] = locus YLR058C, strain SHM2 (second series), stronger effect = lower value
[14] = locus YLR085C, strain ARP6, stronger effect = lower value
[15] = locus YLR262C, strain YPT6, stronger effect = lower value
[16] = locus YML094W, strain GIM5, stronger effect = lower value
[17] = locus YMR219W, strain ESC1, stronger effect = lower value
[18] = locus YMR263W, strain SAP30, stronger effect = lower value
[19] = locus YNL153C, strain GIM3, stronger effect = lower value
[20] = locus YNL298W, strain CLA4 (second series), stronger effect = lower value
[21] = locus YNL322C, strain KRE1, stronger effect = lower value
[22] = locus YNR030W, strain Alg12, stronger effect = lower value
[23] = locus YPL055C, strain LGE1, stronger effect = lower value
[24] = locus YPL241C, strain CIN2, stronger effect = lower value
[25] = locus YPR135W, strain CTF4, stronger effect = lower value

Measured: normalized growth

OC1(C(F)(F)F)CC(c2ccccc2)=NN1 (centres undefined)
active: [15] 0.809
inactive: [1] 0.974 | [2] 0.968 | [3] 0.978 | [4] 0.987 | locus YDL134C, strain PPH21, stronger effect = lower value 0.984 | [5] 0.949 | [6] 1 | [7] 0.972 | [8] 1.08 | [9] 0.967 | locus YJL187C, strain SWE1, stronger effect = lower value 1 | [10] 0.991 | [11] 0.915 | [12] 0.843 | [13] 0.961 | [14] 1.03 | [16] 1 | [17] 0.976 | [18] 0.976 | [19] 0.981 | [20] 0.989 | [21] 0.953 | [22] 1 | [23] 0.981 | [24] 1.02 | [25] 0.92

OC1(C(F)(F)F)CC(c2ccc3ccccc3c2)=NN1 (centres undefined)
active: [1] 0.205 | locus YAR019C, strain CDC15, stronger effect = lower value 0.155 | locus YBL105C, strain PKC1, stronger effect = lower value 0.336 | locus YBR135W, strain CKS1, stronger effect = lower value 0.263 | locus YBR136W, strain MEC1, stronger effect = lower value 0.339 | locus YBR160W, strain CDC28, stronger effect = lower value 0.367 | [2] 0.223 | [3] 0.19 | locus YDL017W, strain CDC7, stronger effect = lower value 0.373 | locus YDL028C, strain MPS1, stronger effect = lower value 0.402 | [4] 0.215 and 0.164 | locus YDL108W, strain KIN28, stronger effect = lower value 0.392 | locus YDL132W, strain cdc53, stronger effect = lower value 0.234 | locus YDL214C, strain PRR2, stronger effect = lower value 0.224 | locus YDR052C, strain DBF4, stronger effect = lower value 0.302 | locus YDR054C, strain cdc34, stronger effect = lower value 0.233 | [5] 0.397 | locus YDR226W, strain ADK1, stronger effect = lower value 0.278 | locus YDR477W, strain SNF1, stronger effect = lower value 0.146 | [6] 0.146 | locus YER123W, strain YCK3, stronger effect = lower value 0.181 | locus YER133W, strain GLC7, stronger effect = lower value 0.135 | locus YFL009W, strain cdc4, stronger effect = lower value 0.17 | locus YFL029C, strain CAK1, stronger effect = lower value 0.16 | locus YFR003C, strain YPI1, stronger effect = lower value 0.405 | locus YFR019W, strain FAB1, stronger effect = lower value 0.376 | locus YFR028C, strain CDC14, stronger effect = lower value 0.226 | locus YGR040W, strain KSS1, stronger effect = lower value 0.135 | locus YGR052W, strain FMP48, stronger effect = lower value 0.15 | [7] 0.213 | locus YGR092W, strain DBF2, stronger effect = lower value 0.198 | [8] 0.0763 and 0.104 | locus YHR079C, strain IRE1, stronger effect = lower value 0.125 | locus YHR082C, strain KSP1, stronger effect = lower value 0.141 | [9] 0.442 | locus YHR205W, strain SCH9, stronger effect = lower value 0.138 | locus YIL147C, strain SLN1, stronger effect = lower value 0.322 | locus YJL095W, strain BCK1, stronger effect = lower value 0.115 | locus YJL128C, strain PBS2, stronger effect = lower value 0.386 | locus YJL157C, strain FAR1, stronger effect = lower value 0.301 | locus YJR016C, strain ILV3, stronger effect = lower value 0.162 | [10] 0.245 | locus YJR066W, strain TOR1 (second series), stronger effect = lower value 0.192 | locus YJR066W, strain TOR1, stronger effect = lower value 0.125 | [11] 0.298 | locus YKL048C, strain ELM1, stronger effect = lower value 0.285 | locus YKL067W, strain YNK1, stronger effect = lower value 0.279 | locus YKL101W, strain HSL1, stronger effect = lower value 0.251 | locus YKL190W, strain CNB1, stronger effect = lower value 0.0734 | locus YKL193C, strain SDS22, stronger effect = lower value 0.161 | locus YKL203C, strain TOR2, stronger effect = lower value 0.13 | [12] 0.13 | [13] 0.274 | [14] 0.0695 | locus YLR113W, strain HOG1, stronger effect = lower value 0.15 | locus YLR133W, strain CKI1, stronger effect = lower value 0.27 | [15] 0.12 | locus YLR403W, strain SFP1, stronger effect = lower value 0.0326 | locus YML070W, strain DAK1, stronger effect = lower value 0.211 | [16] 0.192 | locus YMR001C, strain CDC5, stronger effect = lower value 0.151 | locus YMR205C, strain PFK2 (second series), stronger effect = lower value 0.218 | [17] 0.258 | [18] 0.298 | locus YMR277W, strain FCP1, stronger effect = lower value 0.172 | locus YMR307W, strain GAS1, stronger effect = lower value 0.13 | locus YNL006W, strain LST8, stronger effect = lower value 0.2 | locus YNL020C, strain ARK1, stronger effect = lower value 0.257 | [19] 0.239 | locus YNL161W, strain CBK1, stronger effect = lower value 0.211 | locus YNL183C, strain NPR1, stronger effect = lower value 0.115 | locus YNL207W, strain RIO2, stronger effect = lower value 0.195 | locus YNL222W, strain SSU72, stronger effect = lower value 0.225 | [20] 0.0831 | locus YNL307C, strain MCK1 (second series), stronger effect = lower value 0.228 | [21] 0.571 | [22] 0.108 | locus YOL006C, strain TOP1, stronger effect = lower value 0.1 | locus YOL078W, strain AVO1, stronger effect = lower value 0.186 | locus YOL136C, strain PFK27, stronger effect = lower value 0.211 | locus YOR061W, strain CKA2, stronger effect = lower value 0.43 | locus YOR119C, strain RIO1, stronger effect = lower value 0.129 | locus YOR231W, strain MKK1, stronger effect = lower value 0.132 | locus YOR329C, strain SCD5, stronger effect = lower value 0.203 | locus YPL031C, strain PHO85, stronger effect = lower value 0.126 | [23] 0.157 | locus YPL153C, strain RAD53, stronger effect = lower value 0.115 | locus YPL204W, strain HRR25, stronger effect = lower value 0.13 | locus YPL209C, strain IPL1, stronger effect = lower value 0.232 | [24] 0.108 | locus YPL256C, strain CLN2, stronger effect = lower value 0.147 | locus YPR025C, strain CCL1, stronger effect = lower value 0.248 | locus YPR106W, strain ISR1, stronger effect = lower value 0.586 | locus YPR111W, strain DBF20, stronger effect = lower value 0.715 | [25] 0.163 | strain NNK1, stronger effect = lower value 0.492 | strain TSCII, stronger effect = lower value 0.18
